NALP1 yeast inh = NALP1 inhibition; S. cerevisiae NALP1/ASC/caspase-1 growth, X-gal OD620, 72 h; inhibition, % at 10 µM; hit rate 0.61% among 280,000; in the data active = inhibition mostly above about 24%, no sharp cut-off; inactive = mostly below about 32%
tim10-1 inh = growth inhibitors of tim10-1 mutant yeast; S. cerevisiae tim10-1 ts strain growth, BacTiter-Glo, 24 h; inhibition, % at 20 µM; hit rate 2.2% among 330,000; AID 463190;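 active = inhibition of at least 40%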;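 note: mutant grown at 25 °C; 0% = DMSO wells with yeast and 100% = wells holding no yeast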
NALP3 yeast inh = inhibitors of NALP3 inflammasome in yeast. Yeast reconstituted NLRP3/ASC/caspase-1, beta-gal luminescence, 24 h. inhibition, % at 10 µM. hit rate 0.39% among 330,000;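 active = inhibition of 50% or more; inactive = inhibition below 50%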;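 note: plate controls were induced DMSO wells for no effect and uninduced yeast grown without galactose for full effect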
tim23-1 inh = growth inhibitors of tim23-1 mutant yeast. S. cerevisiae tim23-1 growth, BacTiter-Glo luminescence, 24 h. inhibition, % at 20 µM. hit rate 1.3% among 330,000. AID 463212;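 active = growth inhibition of the mutant yeast at or above 50%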;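 note: temperature-sensitive mutant grown at 25 °C; plate controls were DMSO-treated mutant yeast for no effect and medium wells lacking yeast for full effect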
TIM10 inh = TIM10 yeast growth inhibition; S. cerevisiae TIM10 strain growth, BacTiter-Glo luminescence, 24 h; inhibition, % at 10 µM; hit rate 1.4% among 330,000; AID 463195;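 active = inhibition of 40% or more at the single tested concentration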;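 note: wild-type TIM10 isogenic control strain grown at permissive 25 °C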
tim10-1 confirm = confirmation of tim10-1 mutant yeast growth inhibitors | shares compounds with tim10-1 inh | S. cerevisiae tim10-1 ts strain growth, BacTiter-Glo, 24 h | inhibition, % at 20 µM | hit rate 56% among 7,400;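 active = inhibition of yeast growth at or above a set limit in either of two repeat tests at 20 µM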;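 note: tim10-1 mutant grown at permissive 25 °C to find synthetic lethal compounds; 0% = DMSO yeast wells and 100% = medium wells without yeast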
* marks the source's active call; other numbers are inactive results; x = no result given. Compounds with a hit are over-represented: about 4% of the library has one in this group of screens.

SMILES	NALP1 yeast inh	tim10-1 inh	NALP3 yeast inh	tim23-1 inh	TIM10 inh	tim10-1 confirm
Cc1cc(C)cc(N2C(=O)CC(Sc3nnnn3-c3ccccc3)C2=O)c1 (stereo not given)	43*	51*	33	49	35	51*
Cc1ccc(NS(=O)(=O)c2ccc(-c3cnc(C4CC4)o3)cc2)cc1	12	40*	38	27	-15	-11
CN(C)C(CNC(=O)c1ccc(NS(=O)(=O)c2ccc(F)c(F)c2)cc1)c1ccccc1 (stereo not given)	x	-10	9	-1	0	x
CCS(=O)(=O)NCc1ccc2[nH]c3c(c2c1)CCCC3	-3	23	-11	7	-3	x
CCCn1cnc2c(sc3nc4c(cc32)CSC(C)(C)C4)c1=O	x	41*	19	29	32	8
COc1cccc(CN2CCN(C(=O)c3ccc(-c4ccccc4)cc3)CC2)c1OC	17	44*	28	31	39	27
Cc1cc(N2CCOCC2)n2nc(C)c(-c3ccccc3)c2n1	18	29	12	38	6	x
O=C(NC(=S)NCCC1=CCCCC1)c1cncc(Br)c1	-5	42*	-15	30	27	24
Cc1cccc(NC(=S)N/N=C/c2cccc(O)c2)c1C	-9	24	-1	14	31	x
N#Cc1cc([N+](=O)[O-])ccc1NC(=O)COC(=O)CCC1CCCCC1	5	45*	-12	33	17	37*
COc1ccccc1C(=O)Nc1ccccc1C(=O)N1C(C)CCCC1C (stereo not given)	15	44*	-10	28	8	32*
Cc1ccc(C(=O)NCC(=O)OCC(=O)NC2CCS(=O)(=O)C2)cc1C (stereo not given)	34	5	14	12	-3	x
CCOC(=O)Nc1ccc(C(=O)NCC2CCCO2)cc1 (stereo not given)	15	43*	-10	27	9	9
Cc1ccc(NC(=O)C2CCCN(c3ncnc4c3nc3n4CCCCC3)C2)cc1Cl (stereo not given)	-18	29	13	-2	-7	x
Cn1c(=O)c2cn3ncccc3c2n(C)c1=O	12	x	x	x	x	x
CCOC(=O)/C(C#N)=C1/C(=O)N(Cc2ccccc2)c2ccccc21	9	49*	15	48	31	29
CCOC(=O)Nc1nc(-c2ccccc2)c(C(=O)c2ccccc2)s1	-1	40*	10	40	38	29
COc1ccccc1N1CCN(C(=O)CCCN2C(=O)c3cccc4cccc(c34)C2=O)CC1	35	45*	-5	31	28	27
O=C(CCl)N(CCCNC(=O)C(F)(F)F)c1ccc([N+](=O)[O-])cc1	0	13	17	38	25	x
CC1(c2ccc(OC(F)F)cc2)NC(=O)N(/N=C/c2c(O)ccc3ccccc23)C1=O (stereo not given)	16	42*	6	47	22	27
COc1ccc(-c2cnc(SCC(=O)Nc3cc(C)on3)n2Cc2ccco2)cc1	13	44*	8	18	8	21
O=S(=O)(N/N=C1/CCCc2ccccc21)c1ccc(Br)cc1	8	42*	-45	28	36	24
CN(C)c1ccc([C@@H]2[C@@H]([N+](=O)[O-])[C@H]3C=Cc4ccccc4N3[C@H]2C(=O)c2ccc(Cl)cc2)cc1	30	45*	10	33	17	26
CC(C)(C)c1ccc(OC(=O)CN2C(=O)C3C4CCC(C4)C3C2=O)cc1 (stereo not given)	4	42*	18	26	24	26
O=C(NCc1ccncc1)c1cn(-c2ccccc2)nc1-c1cccnc1	-7	14	20	-5	18	x
SMILES	NALP1 yeast inh	tim10-1 inh	NALP3 yeast inh	tim23-1 inh	TIM10 inh	tim10-1 confirm
COc1cc(/C=C(\C#N)C(=O)N2CCOCC2)cc(Br)c1O	23	-8	19	12	5	x
Cc1cc(C)c(C)c(S(=O)(=O)NCCCn2ccnc2)c1C	24	-12	16	7	-12	x
Cc1cccc(-c2oc3ccc(-c4ccc5c(c4)OCO5)cc3c2C(=O)OCc2ccc(O)cc2)c1	-3	-6	15	3	-3	x
Clc1cccc(/C=N\Nc2nccs2)c1	-11	48*	-9	47	37	12
Cc1ccc2c(c1)N(CC(=O)N1CCCC1)C(=O)C(C)O2 (stereo not given)	-8	3	15	7	4	x
CCn1nccc1C(=O)Nc1cc(Cl)cc(Cl)c1	-6	41*	32	41	35	24
CC1CC(C)CN(C(=O)COC(=O)c2ccc([N+](=O)[O-])o2)C1 (stereo not given)	x	21	20	22	25	x
COc1ccc(C)cc1NS(=O)(=O)c1ccc(-c2cnc(C3CC3)o2)cc1	-6	43*	-4	37	-21	2
O=C(NNC(=S)NCc1ccco1)c1cccs1	1	5	8	5	-3	x
CC(C)Cn1c(=O)c2c(nc3n2CC(C)CN3Cc2ccccc2)n(C)c1=O (stereo not given)	-1	40*	16	30	8	7
Cc1c(C(=O)NCCSc2ccc(Cl)cc2)cccc1[N+](=O)[O-]	32	41*	13	38	30	37*
Cc1cc(C(=O)NC2CCCc3c2cnn3-c2ccc(C(C)(C)C)cc2)n[nH]1 (stereo not given)	1	32	-6	30	11	x
Cc1c(C(=O)N2CCN(Cc3ccc4c(c3)OCO4)CC2)sc2ncnc(N3CCN(c4ccccc4)CC3)c12	40	48*	20	24	21	7
C=C(C)c1cccc(C(C)(C)NC(=O)Nc2ccc(C(C)=O)cc2)c1	39	43*	14	34	14	22
Cc1ccc(SCC(=O)OCC(=O)N(CCC#N)c2ccccc2)cc1	x	19	7	24	6	x
CC(C)COc1ccc(C(=O)CCN2CCCCC2)cc1	15	54*	9	18	-10	-8
Cc1ccc(S(=O)(=O)N2CCC(C(=O)Nc3cc(C(F)(F)F)ccc3N3CCOCC3)CC2)cc1C	x	4	23	9	-2	x
O=C1c2cccc3cccc(c23)C(=O)N1CCN1CCN(CC(O)COc2ccc3ccccc3c2)CC1 (stereo not given)	22	71*	11	45	15	62*
C/C(=N\OCc1ccc(C#N)cc1)c1ccccc1	20	1	36	12	-14	x
Cc1nc2cc(C(F)(F)F)ccc2n1CCNc1nc(-c2ccc(F)cc2)cs1	29	46*	16	15	13	22
CCOc1cc(/C=C2\N=C(SC)SC2=O)cc([N+](=O)[O-])c1OC(C)=O	-9	42*	-30	46	15	26
COC(=O)c1ccc(C(=O)OC)c(NC(=S)N2CCCC(C)C2)c1 (stereo not given)	13	21	13	18	6	x

High-throughput results (PubChem)
